High-throughput results deposited in PubChem BioAssay by several laboratories.
Compounds with a hit are over-represented: about 1.4% of the library has one in this group of screens.
PrPC surface inh: reduces human prion protein on the cell surface; cell surface PrPC, TR-FRET read-out; P04156; AID 720596; inhibition, % at 13.8 µM; actives 0.43% (n = 370,000); in the data active = inhibition above about 24%; note: 0% = median of the test wells and 100% = reference compound wells
PrP 5UTR inh: inhibition of PrP 5' UTR reporter expression. cell-based PrP 5' UTR mRNA reporter, plate reader. inhibition, % (concentration not given with the values). actives 0.35% (n = 340,000). AID 488862; in the data active = inhibition above about 52%; note: 0 = median of the neutral control wells
RecA splice inh: Mtb RecA intein splicing inhibition; cell-free RecA intein splicing, fluorescence; AID 2221; actives 0.75% (n = 290,000); inhibition, % (test concentration not listed); in the data active = inhibition above about 30%; inconclusive = no clear call, values can overlap the other calls;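 note: 0% = vehicle wells and 100% = reference inhibitor control wells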
Target sequence (P9WHJ3 whole entry, looked up, canonical isoform): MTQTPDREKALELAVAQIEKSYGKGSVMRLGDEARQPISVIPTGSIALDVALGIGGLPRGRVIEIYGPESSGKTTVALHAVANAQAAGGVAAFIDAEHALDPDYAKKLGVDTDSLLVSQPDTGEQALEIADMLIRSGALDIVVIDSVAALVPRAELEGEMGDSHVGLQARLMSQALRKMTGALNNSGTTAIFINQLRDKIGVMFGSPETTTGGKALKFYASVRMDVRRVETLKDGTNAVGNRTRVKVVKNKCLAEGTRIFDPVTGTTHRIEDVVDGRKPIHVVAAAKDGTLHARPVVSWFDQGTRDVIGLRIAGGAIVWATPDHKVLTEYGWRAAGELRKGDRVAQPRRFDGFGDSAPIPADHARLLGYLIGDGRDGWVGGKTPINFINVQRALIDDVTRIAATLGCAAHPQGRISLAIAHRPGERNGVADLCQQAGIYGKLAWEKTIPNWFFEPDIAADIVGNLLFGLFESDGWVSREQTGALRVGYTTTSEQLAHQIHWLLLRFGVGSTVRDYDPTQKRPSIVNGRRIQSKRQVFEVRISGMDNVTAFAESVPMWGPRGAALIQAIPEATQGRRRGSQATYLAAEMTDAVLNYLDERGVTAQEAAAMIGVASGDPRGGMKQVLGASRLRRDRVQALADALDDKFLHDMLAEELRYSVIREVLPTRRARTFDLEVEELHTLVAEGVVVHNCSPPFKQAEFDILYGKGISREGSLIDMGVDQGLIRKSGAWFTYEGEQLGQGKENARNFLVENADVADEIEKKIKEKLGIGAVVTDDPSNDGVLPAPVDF
Mtb hypoxia inh: inhibitors of hypoxia-regulated fluorescent reporter in Mycobacterium tuberculosis. fluorescence inhibition, % (test concentration not listed). AID 1159583. M. tuberculosis hypoxia-regulated fluorescent reporter, fluorescence. actives 0.1% (n = 300,000); in the data active = fluorescence inhibition mostly above about 23%, no sharp cut-off; inactive = mostly below about 17%
BJeLR lethal: BJeLR cell viability loss; BJeLR (HRASV12) viability, CellTiter-Glo ATP luminescence, 48 h; inhibition, % (test concentration not listed); actives 0.17% (n = 300,000); in the data active = inhibition above about 50%; inconclusive = no clear call, values can overlap the other calls
SARS 3CLpro inh: SARS-CoV 3CLpro protease inhibition. recombinant SARS-CoV 3CLpro, quenched FRET peptide cleavage. inhibition, % at 6 µM. actives 0.14% (n = 290,000); in the data active = inhibition above about 12%
GFP chromophore: counter-screen: blocks GFP chromophore formation | actives 83% (n = 2,100) | cell-free GFP chromophore formation, fluorescence | shares compounds with RecA splice inh | EC50, µM; call rule not given here
* marks the source's active call; other numbers are inactive results; ? = inconclusive; / = not tested or not shown.

SMILES | PrPC surface inh | PrP 5UTR inh | RecA splice inh | Mtb hypoxia inh | BJeLR lethal | SARS 3CLpro inh | GFP chromophore
CCN(C(=O)c1ccc2c(Cl)c3c(nc2c1)CCC3)c1ccc(C)c(C)c1 | 5 | -8 | 30* | 6 | -3 | -3 | 9.1*
CC(=NNC(=O)CNC(=O)COc1ccccc1)c1ccc(Cl)cc1 | / | / | / | -1 | / | / | /
COC(=O)CCS(=O)(=O)c1nc(-c2ccccc2)cc(C(F)(F)F)n1 | / | 17 | 67* | 9 | 3 | -1 | 11*
NC1=NCC(Cc2ccc(O)cc2)N1CCCCC1CCCCC1 (stereo not given) | / | / | / | -8 | / | / | /
CCN(CC)C(=O)c1ccc2c(c1[N+](=O)[O-])C(=O)c1ccccc1C2=O | / | / | 42* | / | 3 | 4 | >38
CCOC(=O)CCS(=O)(=O)c1nc(-c2ccccc2)cc(C(F)(F)F)n1 | / | -15 | 78* | / | 23 | 7 | 7.2*
CCOc1ccc(OCc2cccc(C(=O)N3CCCC3)c2)cc1 | -2 | 7 | 0 | 3 | -3 | -5 | /
COc1ccc(-c2cnnc(NN=Cc3ccc(C)o3)n2)cc1 | / | / | / | 4 | / | / | /
CC1CC2C3CC(F)C4=CC(=O)C=C[C@]4(C)[C@@]3(F)C(O)C[C@]2(C)[C@@]1(O)C(=O)COC(=O)C(C)(C)C (stereo not given in full) | / | / | / | 1 | / | / | /
CC(=O)Oc1ccc(N(C(C)=O)S(=O)(=O)c2ccc(C)cc2C)c2ccccc12 | 2 | -10 | 1 | 6 | -3 | 5 | /
Cc1ccc(SC(=O)c2c(C)noc2-c2cc(C)on2)cc1 | 0 | -28 | 61* | / | -8 | 1 | 26*
NS(=O)(=O)c1ccc(NC2=CC(=O)C(=O)c3ccccc32)cc1 | -22 | -40 | 92* | / | 2 | 7 | 2.6*
O=C(NN=Cc1cccs1)c1cccc(S(=O)(=O)Nc2ccc(Cl)cc2)c1 | / | / | / | 16 | / | / | /
C#CCOc1ccc(/C=C2/C(=O)N(c3cccc(C(=O)O)c3)N=C2C)cc1OC | -4 | -6 | 71* | / | 2 | -2 | 3.4*
Oc1ccc(C=Nc2cccc3ncccc23)c(O)c1 | -4 | -11 | -1 | 1 | -9 | -5 | /
C#CCOCCOCCOCCNc1nc(N2CCN(C(=O)Cn3cc(CCCN=C(N)N)nn3)CC2)nc(N2CCN(C(=O)C(C(C)C)n3cc(CCO)nn3)CC2)n1 (stereo not given) | / | / | / | 7 | / | / | /
CC1C(=O)OCC1NC(=O)OCc1ccccc1 (stereo not given) | / | / | / | -1 | / | / | /
CC(NC(=O)/C(C#N)=C/c1ccc([N+](=O)[O-])o1)c1ccccc1 (stereo not given) | -1 | -4 | 47* | / | -8 | 1 | >38
CCC(C)C(C(=O)N1CCN(C(=O)OC(C)(C)C)CC1)n1cc(CCCCNC(=O)OC(C)(C)C)nn1 (stereo not given) | / | / | / | 3 | / | / | /
Cc1ccccc1N(Cc1cc(=O)[nH]c2ccccc12)C(=O)C(C)C | 0 | -14 | -1 | 11 | 3 | -6 | /
O=C(NCCc1ccccc1)C(c1cccs1)N(C(=O)CCl)c1ccc(Cl)cc1 (stereo not given) | -8 | -3 | 74* | 19 | 117* | 3 | 0.51*
N#Cc1c(N2CCCC2)nc(N)c2c(N)nc(N3CCCC3)cc12 | -13 | -57 | 58* | 7 | 11 | -5 | 0.24*
CCN(c1ccccc1)S(=O)(=O)c1ccc(Cl)c(NC(=O)COC(=O)c2ccc(O)cc2)c1 | 4 | -3 | 4 | 1 | -11 | -1 | /
O=C(N/N=C/c1ccc([N+](=O)[O-])o1)c1ccc(O)cc1 | -45 | -18 | 56* | / | 18 | -4 | >38
COc1cc(/C=C2\C(=O)N(c3ccc(S(N)(=O)=O)cc3)N=C2C)ccc1OC(=O)c1ccco1 | 2 | 3 | 93* | 8 | 3 | 5 | 20*
[O-][N+]1=c2ccc(Nc3ccccc3)cc2=NC12CCCCC2 | -10 | -14 | 80* | 23 | 24 | 4 | 11*
CCOC(=O)c1[nH]c(=O)c2ccccc2c1O | 7 | -23 | 56* | 2 | 6 | -2 | 26*
